Screens as filed in PubChem.
The full list was thinned out, with hits kept by preference.
SF-1 inh – blocks the human nuclear receptor SF-1; CHO-K1 Gal4-SF-1 LBD luciferase reporter; inhibition, % at 10 µM; 65,000 compounds, 0.55% hits;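 active = inhibition above the mean inhibition of all tested compounds plus 3 SD, cut at about 48% in these data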;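 note: 0% = SF-1 transfected cells with DMSO and 100% = mock-transfected cells lacking SF-1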
Target sequence (Q13285 whole entry, looked up, the tested form may be a part): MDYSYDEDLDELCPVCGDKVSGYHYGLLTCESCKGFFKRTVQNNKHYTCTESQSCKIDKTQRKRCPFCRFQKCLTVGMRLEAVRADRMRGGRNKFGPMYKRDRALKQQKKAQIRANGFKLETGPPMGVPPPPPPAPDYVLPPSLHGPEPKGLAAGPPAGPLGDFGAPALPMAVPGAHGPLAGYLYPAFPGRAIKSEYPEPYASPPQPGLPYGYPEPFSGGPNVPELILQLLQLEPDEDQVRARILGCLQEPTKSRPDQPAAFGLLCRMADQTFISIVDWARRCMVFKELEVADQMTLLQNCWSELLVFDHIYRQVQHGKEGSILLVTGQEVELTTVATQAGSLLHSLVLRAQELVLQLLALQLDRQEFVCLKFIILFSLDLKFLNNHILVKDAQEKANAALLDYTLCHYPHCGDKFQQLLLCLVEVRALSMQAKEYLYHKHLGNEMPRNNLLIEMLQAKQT
Numbers without * were called inactive.

Screening O=C1C2CCN(CC2)[C@@H]1Cc1ccc2ccccc2c1O returned SF-1 inh -7.
Screening O=C(Cn1c2c(c(-c3ccccc3Cl)cc1=O)CCC2)N1CCC2(CC1)OCCO2 returned SF-1 inh 15.
`C[C@H]1CCC/C=C/C2C[C@H](O)CC2[C@H](O)/C=C/C(=O)O1` (stereo partly drawn) gave SF-1 inh 80*.
For O=c1cccc2n1CC1CC2CN(C(c2cccc(F)c2)c2sc3ncnn3c2O)C1 (stereo not drawn) the results were SF-1 inh 2.
Screening Cn1ncnc2c(=O)n(C)c(=O)nc1-2 returned SF-1 inh 96*.
CCCCn1c(O)c(C=NCCCN(CC)CC)c(=O)[nH]c1=O was read as SF-1 inh 4.
Screening C=CCn1c(O)c(C(C)=Nc2ccc(C(=O)OCC)cc2)c(=O)[nH]c1=O returned SF-1 inh 4.
Screening CCC(=NCC1CCCO1)c1c(O)[nH]c(=O)[nH]c1=O (stereo not drawn) returned SF-1 inh -2.
Screening Cc1cccc(NC(=O)CSc2nnc([C@@H](N)Cc3c[nH]c4ccccc34)o2)c1C returned SF-1 inh -13.
O=C(CCn1c(=O)oc2ccccc21)N1CCC2(CC1)OCCO2 was read as SF-1 inh -1.
Screening COc1cccc(C2=NOC(C(=O)N3CCC4(CC3)OCCO4)C2)c1 (stereo not drawn) returned SF-1 inh -56.
COc1ccc(C2C(C(=O)N3CCC4(CC3)OCCO4)c3cc(OC)c(OC)cc3C(=O)N2C)cc1 (stereo not drawn) was read as SF-1 inh 12.
`COC(=O)c1ccc(N2C(=O)CC(N3CCC(n4c(=O)[nH]c5ccccc54)CC3)C2=O)cc1` (stereo not drawn) gave SF-1 inh 54*.
`OC1(c2ccc(F)cc2)CC2CCC(C1)N2Cc1nnnn1C1CCCCC1` (stereo not drawn) gave SF-1 inh -14.
COCCn1cc(C(=O)N2CCC3(CC2)OCCO3)c2c3ccccc3n(C)c2c1=O was read as SF-1 inh -1.
